# High-throughput results from PubChem BioAssay.
# A selection: hits, their analogues and other compounds. The true share with any hit is near 10%.
# CtBP-E1A inh: qHTS Assay for Inhibitors of the CtBP/E1A Interaction; CtBP / adenovirus E1A interaction (AlphaScreen); AlphaScreen GST-E1A/His-CtBP binding, 1536-well; stronger effect = lower value; activity change, % (test concentration not listed); hit rate 0.49% among 340,000; in the data active means activity change below about -65%; inconclusive means mostly about -30% to -63%; further: on the % scale 0 is the no-effect control and ±100 the full control effect
#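 AlphaScreen with 125 nM GST-E1A and 125 nM His-CtBP (5X stocks) in Tris pH 8.0, 300 mM NaCl, BSA, Tween 20, TCEP. Compounds preincubated 2 h at 37 deg C, then glutathione donor/nickel acceptor beads added for 1 h at 37 deg C in dark.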
# Six1-Eya2 inh: qHTS Assay for Inhibitors of the Six1/Eya2 Interaction; Homeobox protein SIX1 (Homo sapiens) + Protein phosphatase EYA2 (Homo sapiens), …; hit rate 0.56% among 360,000; activity change, % (test concentration not listed); AlphaScreen GST-Six1/His-Eya2 binding, biochemical; stronger effect = lower value; in the data active means activity change below about -65%; inconclusive means mostly about -30% to -63%; further: on the % scale 0 is the no-effect control and ±100 the full control effect
#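 Homogeneous AlphaScreen proximity assay pairing GST-Six1 with His-tagged Eya2 (added as 5X mix: 250 nM and 500 nM) in 50 mM Tris pH 8.0, 300 mM NaCl, 1 mM TCEP. Glutathione donor and nickel acceptor beads; 1 h, 37 °C, dark.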
# BAZ2B inh: qHTS Assay for Inhibitors of BAZ2B. Bromodomain adjacent to zinc finger domain protein 2B (Homo sapiens), Q9UIF8. AlphaScreen BAZ2B-H3K14Ac peptide displacement. Potency, µM (highest dose often 114 µM), inactives show at the top dose activity change, negative = inhibition, usual class: inhibitors. hit rate 4.4% among 360,000. AID 504333, 2011; further: potency means the concentration at half of the fitted maximal effect; on the % scale 0 is the no-effect control and ±100 the full control effect; nearly all actives have a fitted effect of over 60% in size
#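 Complex of BAZ2B and biotin-H3K14Ac (50 nM apiece) forms over 30 min at RT, then faces library compounds up to 110 uM for another 30 min; AlphaScreen beads added, 20 min dark incubation, luminescence read.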
# G9a inh: qHTS Assay for Inhibitors of Histone Lysine Methyltransferase G9a. Histone-lysine N-methyltransferase EHMT2 (Homo sapiens), Q96KQ7. hit rate 8.8% among 350,000. G9a H3K9 monomethylation, AlphaScreen, 2 h. Potency, µM (highest dose often 102 µM), inactives show at the highest dose activity, negative = inhibition, actives largely listed as inhibitors; further: potency means the concentration at half of the fitted maximal effect; on the % scale 0 is the no-effect control and ±100 the full control effect; nearly all actives have a fitted effect of over 75% in size
# Target sequence (Q96KQ7 913-1193 limits assumed): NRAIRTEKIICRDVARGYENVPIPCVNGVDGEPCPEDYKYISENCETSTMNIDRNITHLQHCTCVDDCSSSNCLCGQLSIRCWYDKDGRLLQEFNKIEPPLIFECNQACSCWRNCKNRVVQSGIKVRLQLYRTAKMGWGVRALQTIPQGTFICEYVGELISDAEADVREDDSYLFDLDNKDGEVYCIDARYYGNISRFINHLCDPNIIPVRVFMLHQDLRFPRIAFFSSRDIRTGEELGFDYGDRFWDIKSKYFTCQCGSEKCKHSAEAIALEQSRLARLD
#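 Signal arises when biotinylated H3K9 peptide, once monomethylated, bridges streptavidin donor and antibody-captured acceptor beads. Enzyme at 20 nM was preincubated 15 min with test compounds; peptide 500 nM and SAM 20 uM then reacted for 2 h.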
# JMJD2A Tudor inh: qHTS Assay for Inhibitors of JMJD2A-Tudor Domain; Lysine-specific demethylase 4A (Homo sapiens), O75164; AlphaScreen JMJD2A-Tudor / H3K4me3 peptide binding; Potency, µM (top dose mostly 114 µM), inactives show at the highest dose activity change, negative = inhibition, actives largely listed as inhibitors; hit rate 4.4% among 390,000; AID 504339, 2011; further: potency means the concentration at half of the fitted maximal effect; on the % scale 0 is the no-effect control and ±100 the full control effect; nearly all actives have a fitted effect of over 50% in size
# HP1b binding inh: HTS for Inhibitors of HP1-beta Chromodomain Interactions with Methylated Histone Tails | Chromobox protein homolog 1 (Homo sapiens), P83916 | AlphaScreen HP1-beta / biotin-H3K9me3 peptide binding | Potency, µM (top dose mostly 114 µM), without a hit: top-dose activity change, negative = inhibition, hits mostly inhibitors | hit rate 0.56% among 390,000 | AID 540317, 2011; further: potency means the concentration at half of the fitted maximal effect; nearly all actives have a fitted effect of over 70% in size
# Target sequence (P83916 whole entry, looked up): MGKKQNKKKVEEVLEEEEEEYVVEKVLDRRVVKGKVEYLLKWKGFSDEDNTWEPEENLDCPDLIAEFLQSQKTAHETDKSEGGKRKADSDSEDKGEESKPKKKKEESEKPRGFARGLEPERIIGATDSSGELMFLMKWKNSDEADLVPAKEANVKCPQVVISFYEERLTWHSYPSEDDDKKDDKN
#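 HP1-beta protein (50 nM final) preincubated 30 min at room temperature with biotinylated H3(1-18)K9me3 peptide (50 nM) in PBS pH 7.4, 0.01% Tween-20, then compound added for 30 min. AlphaScreen streptavidin donor/nickel chelate acceptor beads (10 ug/mL final), 30 min dark, luminescence read.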
# An asterisk follows results filed as active; ? = inconclusive; / = no result shown; [ ] = remark or other dose. Unless noted, the call rests on the fitted dose curve; in most records, active means well fitted inhibition curve with a large enough effect; inconclusive means small, poorly fitted or top-dose-only effect; inactive means no such curve, though single readings can be large or run the other way.
SMILES,CtBP-E1A inh,Six1-Eya2 inh,BAZ2B inh,G9a inh,JMJD2A Tudor inh,HP1b binding inh
O=C(O)Cn1cc(/C=N/NC(=O)c2cc3cc(Br)ccc3o2)c2ccccc21,-16,-27,50µM*,-35%,7%,43%
C#CCOCCOCCOCCNc1nc(N2CCN(C(=O)CCCCCCCCCCNC(=O)[C@@H](CCC(=O)O)n3cc(CCCCCN)nn3)CC2)nc(N2CCN(C(=O)CCCCCCCCCCNC(=O)[C@H](CO)n3cc(CCCSC)nn3)CC2)n1,?,-13,?,-11%[2.33 µM],45µM*,28%
COc1ccc(OCCCCN(C)Cc2ccccc2)cc1,4,-16,71µM*,?,20µM*,?
COCCOC(=O)c1[nH]c2c(c1C)C(=O)CC(c1ccc(F)cc1)C2 (stereo not drawn),2,1,4%,14%,-25%,40%
CCOC(=O)C1CCCN(CCC(=O)Nc2cccc(Cl)c2C)C1 (stereo not drawn),-3,-13,10%[0.457 µM],3%[59 µM],-6%,11%
COCC(C)OC(=O)C(C#N)c1nc2ccccc2nc1N1CCN(Cc2ccccc2)CC1 (stereo not drawn),-14,-2,?,45µM*,-19%,-7%
O=S(=O)(c1cccnc1)N1CCCC(Nc2ccc(F)c(F)c2)C1 (stereo not drawn),-1,-2,/,/,/,/
CCOc1ccc(/C(O)=C2/C(=O)C(=O)N(CCOCCO)C2c2cccnc2)cc1 (stereo not drawn),-1,2,-7%,/,79µM*,12%
CCCCN(C)CCCNC(=O)C1CCN(c2nc3ccc(CC)cc3s2)CC1,/,/,-9%,-36%[59 µM],-10%,21%
CC(=O)c1cccc(OC(=O)c2ccc3c(=O)n4c(nc3c2)CCC4)c1,-3,-8,-38%,7.1µM*,-14%,19%
COc1ccc(CCCC(=O)Nc2cc(C)ccc2OC)cc1,14,0,6%,79µM*,12%,60%
COc1ccc(N(C(=O)/C=C\C(=O)Nc2ccc(C)cc2)C(C(=O)NCc2ccco2)c2ccc(C)cc2)cc1 (stereo not drawn),/,/,-20%,14µM*,?,8%
CC1CC(C)CN(C(=O)Cn2nnc(-c3ccc(Br)cc3)n2)C1 (stereo not drawn),8,-1,-22%,-1%,-5%,9%
COc1ccc(-n2c(C)nc3cc(C(=O)NCc4ccc5c(c4)OCO5)ccc32)cc1,-5,-16,-37%,-21%,-5%[57.1 µM],1%
O=C(Nc1nnc(SCc2ccccc2)s1)c1cccc([N+](=O)[O-])c1,-11,5,-7%,79µM*,-24%,-3%
COc1ccc(N2CCN(C3CC(=O)N(C)C3=O)CC2)cc1 (stereo not drawn),3,0,-6%,?,3%,19%
CCC(=O)NNC(=S)NC(=O)c1ccc(C)cc1,-24,1,14%,11%[0.501 µM],?,24%
Cc1cccc(OCC(O)CN2CC3(C)CC2CC(C)(C)C3)c1 (stereo not drawn),13,4,?,28µM*,18µM*,-34%
O=C(NCCCc1ccccc1)c1cccc(NC(=O)C2CCCC2)c1,5,4,/,/,-9%,24%
Cc1ccc(/C=C/C(=O)Nc2ncc(C)s2)o1,-10,-4,?,13µM*,-24%,-13%
O=C(Nc1cccc(-c2nc3ccccc3c(=O)o2)c1)c1ccccc1,-9,-24,-32%,-28%[59 µM],25µM*,?
COc1ccc(C(=O)NCCc2c[nH]c3ccccc23)cc1S(=O)(=O)N1CCCCC1C (stereo not drawn),-7,0,-39%,2.8µM*,?,-11%
C/C=C(\C)CN1CCN(c2ccc(C)cc2)CC1,-3,-12,25µM*,10µM*,7.1µM*,-64%
COc1ccc(O[C@H]2C=C[C@@H](c3ccccc3)O[C@@H]2COC(=O)CC/C(C)=N/O[C@@H](C)CN2CCCCc3nc(C)c(C)cc32)cc1,/,/,-39%,35µM*,/,/
CCCN1CNc2c(c(=O)[nH]c(=S)n2CCc2cc(OC)cc(OC)c2)C1,/,/,/,/,-9%,22%
CC(=O)Oc1ccc(-c2csc(Nc3ccc(Cl)cn3)n2)cc1,-7,-2,-19%,29%,-20%,21%
